Bioassay records deposited in PubChem BioAssay by National Center for Advancing Translational Sciences (NCATS).
JMJD2E inh: qHTS Assay for Inhibitors of Human Jumonji Domain Containing 2E (JMJD2E); Lysine-specific demethylase 4E (Homo sapiens), B2RXH2; JMJD2E catalytic domain, FDH-coupled NADH fluorescence (FDH is formaldehyde dehydrogenase); Potency, µM (top dose mostly 57.1 µM), without a hit: top-dose activity change, negative = inhibition, most hits filed as inhibitors; actives 1.6% (n = 230,000); AID 2147, 2009; active = well fitted inhibition curve with a large enough effect, not every such curve was filed as active; inconclusive = small, poorly fitted or top-dose-only effect, or another doubt; inactive = no such curve, though single readings can be large or run the other way;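 also: potency is read from the fitted curve at half-maximal effect; 0% = wells with enzyme and -100% = buffer wells without enzyme; nearly all actives have a fitted effect of over 50% in size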
Target sequence (B2RXH2 1-337 limits assumed): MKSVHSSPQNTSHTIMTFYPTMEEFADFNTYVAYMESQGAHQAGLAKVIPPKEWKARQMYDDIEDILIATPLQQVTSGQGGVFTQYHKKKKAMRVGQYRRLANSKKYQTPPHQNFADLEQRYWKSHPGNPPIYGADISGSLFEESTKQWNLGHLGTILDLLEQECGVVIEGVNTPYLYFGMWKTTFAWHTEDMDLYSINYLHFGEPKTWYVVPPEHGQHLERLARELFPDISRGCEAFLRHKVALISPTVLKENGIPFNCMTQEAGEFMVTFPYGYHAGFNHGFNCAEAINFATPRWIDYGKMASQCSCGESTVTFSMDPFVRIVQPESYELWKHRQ
GoLoco inh red: qHTS Assay for Inhibitors of RGS12 GoLoco Motif Activity (Red Fluorophore); Guanine nucleotide-binding protein G(i) subunit alpha-1 (Homo sapiens), P63096; Gai1:RGS12 GoLoco peptide FP, rhodamine, 10 min; Potency, µM (doses to about 61.6 µM), for inactives: at the top dose activity, negative = inhibition, actives largely listed as inhibitors; actives 0.44% (n = 230,000); active = well fitted inhibition curve with a large enough effect, not every such curve was filed as active; inactive = no such curve, though single readings can be large or run the other way; also: potency is read from the fitted curve at half-maximal effect; % is scaled to controls: 0 for no effect and ±100 for the full control effect; nearly all actives have a fitted effect of over 30% in size
HTT cytoprotect: qHTS Multiplex Assay to Identify Dual Action Probes in a Cell Model of Huntington: Cytoprotection (ATP); PC12 HTT-Q103 induced, cytoprotection, ATP luminescence, 40 h; Potency, µM (highest dose often 56.4 µM), for the others: cytoprotection (ATP increase), actives largely listed as activators; actives 0.14% (n = 230,000); AID 1471, 2008; also: potency is read from the fitted curve at half-maximal effect; % of control where 0% means no effect; nearly all actives have a fitted effect of over 45% in size
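Stable PC12 Q103-GFP cells in serum-supplemented, phenol red-free DMEM; induction by tebufenozide at 100 nM final; compound dose series; cell viability quantified luminescently from ATP.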
FBPA coupling cs: qHTS Assay for Inhibitors of Fructose-1,6-bisphosphate Aldolase from Giardia Lamblia: Coupling assay counterscreen; activity change, negative = inhibition, % at 58.2 µM, hits read low; coupling enzyme system counterscreen, AmpLite Red fluorescence; AID 2472, 2010; actives 0.67% (n = 290,000); in the data active = activity change below about -30%; also: % is scaled to controls: 0 for no effect and ±100 for the full control effect
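Activity here indicates interference with the coupling reaction, not aldolase inhibition. Compounds at 57.5 uM final met coupling enzymes for 10 min at RT; substrate and AmpLite Red detection followed, with a 525/598 nm fluorescence read after 20 min.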
HttQ103 aggreg: qHTS Multiplex Assay to Identify Dual Action Probes in a Cell Model of Huntington: Aggregate Formation (GFP); Potency, µM (highest dose often 46.1 µM), for the others: at the top dose activity change, negative = inhibition, usual class: inhibitors; PC12 HttQ103-GFP aggregates, Acumen cytometry, 40 h; actives 1.1% (n = 220,000); also: potency is read from the fitted curve at half-maximal effect; % is scaled to controls: 0 for no effect and ±100 for the full control effect; nearly all actives have a fitted effect of over 60% in size
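PC12/HTTQ103-GFP, ecdysone-inducible; teb 100 nM; cpd qHTS titration; GFP aggregates read on laser cytometer, Ex 488/Em 500-530 nm.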
VDR inh: Inhibitors of the vitamin D receptor (VDR): qHTS; VDR-SRC2-3 peptide fluorescence polarization, 2 h; actives 0.93% (n = 400,000); AID 504847, 2011; Potency, µM, without a hit: max response, negative = inhibition, most hits filed as inhibitors; Vitamin D3 receptor (Homo sapiens), P11473; also: potency is read from the fitted curve at half-maximal effect; % is scaled to controls: 0 for no effect and ±100 for the full control effect
Target sequence (P11473 whole entry, looked up): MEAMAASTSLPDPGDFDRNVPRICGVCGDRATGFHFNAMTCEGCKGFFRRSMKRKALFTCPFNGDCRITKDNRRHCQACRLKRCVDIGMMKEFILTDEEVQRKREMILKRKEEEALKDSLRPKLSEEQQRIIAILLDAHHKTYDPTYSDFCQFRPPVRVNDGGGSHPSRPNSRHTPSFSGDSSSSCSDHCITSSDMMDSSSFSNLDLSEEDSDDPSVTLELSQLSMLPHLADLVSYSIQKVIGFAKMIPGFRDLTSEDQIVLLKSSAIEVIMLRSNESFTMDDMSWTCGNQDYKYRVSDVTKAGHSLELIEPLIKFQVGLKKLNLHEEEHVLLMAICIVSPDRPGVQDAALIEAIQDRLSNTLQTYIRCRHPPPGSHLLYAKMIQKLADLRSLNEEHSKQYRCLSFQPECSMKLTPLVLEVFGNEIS
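Signal is fluorescence polarization, reporting how far test compounds block the interaction of VDR with the SRC2-3 coregulator peptide after a 2 h room-temperature incubation.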
USP1-UAF1 confirm: Inhibitors of USP1/UAF1: Hit Validation in Primary Assay | shares compounds with VDR inh | actives 50% (n = 50) | Ub-Rhodamine cleavage, fluorescence kinetic read | Potency, µM (highest dose often 114 µM), inactives show at the highest dose activity change, negative = inhibition, most hits filed as inhibitors
VDR inh confirm: qHTS for Inhibitors of the vitamin D receptor (VDR): Hit Validation in Primary Screen. shares compounds with VDR inh. VDR-coactivator inhibition assay, qHTS confirmation. Potency, µM, actives largely listed as inhibitors. actives 89% (n = 840); also: potency is read from the fitted curve at half-maximal effect
VDR FP fluor: qHTS for Inhibitors of the vitamin D receptor (VDR): Hit Validation using a Fluorescein Assay; shares compounds with VDR inh; VDR-coactivator binding, fluorescein fluorescence polarization; Potency, µM (doses to about 57.1 µM), without a hit: at the top dose activity change, negative = inhibition, hits mostly inhibitors; actives 48% (n = 840); also: potency is read from the fitted curve at half-maximal effect
VDR bla: qHTS for Inhibitors of the vitamin D receptor (VDR): Hit Validation using a Beta-Lactamase Assay | AID 602202, 2012 | shares compounds with VDR inh | actives 23% (n = 840) | VDR beta-lactamase reporter cells, FRET ratio; cells co-treated with VDR agonist LG190178 | Potency, µM (doses to about 46.1 µM), for inactives: at the top dose activity change, negative = inhibition, usual class: inhibitors; also: potency is read from the fitted curve at half-maximal effect; % is scaled to controls: 0 for no effect and ±100 for the full control effect
VDR cytotox: qHTS for Inhibitors of the vitamin D receptor (VDR): Hit Validation using a Cytotoxicity Assay; Potency, µM (titrated, usually from 48.3 µM), for the others: at the highest dose activity change, negative = cytotoxicity, hits mostly cytotoxic; cytotoxicity counter-screen, cell viability, qHTS; shares compounds with VDR inh; actives 18% (n = 840);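 also: potency is read from the fitted curve at half-maximal effect; plate controls were DMSO for no effect and high-concentration cycloheximide for full effect; nearly all actives have a fitted effect of over 75% in size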
* hit, by the source's call; ? = inconclusive; · = no result given; ! = not active in a repeat; [ ] = another dose, or the depositor's remark. Shown are actives, neighbours in structure and some others; about 2.3% of the full set was active somewhere. Unless noted, calls follow the shape of the dose curve; as a rule, active = well fitted curve in the direction sought with a large enough effect; inconclusive = small, poorly fitted or top-dose-only effect, or another doubt; inactive = no such curve, though single readings can be large; an effect the other way counts as inactive or inconclusive.

SMILES | JMJD2E inh | GoLoco inh red | HTT cytoprotect | FBPA coupling cs | HttQ103 aggreg | VDR inh | VDR inh confirm | VDR FP fluor | VDR bla | VDR cytotox | others
COc1cccc([C@@H]2Oc3ccc(Br)cc3C[C@H]2OC(=O)Nc2ccc(OC(F)F)cc2)c1 | 2% | -9% | -74% | -4 | · | 1% | · | · | · | ·
O=C1c2ccccc2CC[C@H]1CNCCc1ccc(O)cc1 | 16% | 1% | -79% | 1 | · | 3.5µM* | ? | ? | -5% | 17%
Cc1nc2sccn2c(=O)c1CCN1CCC(=C(c2ccc(F)cc2)c2ccc(F)cc2)CC1 | -12% | 9% | -243% | -8 | -8% | 79µM*! | · | · | · | · | USP1-UAF1 confirm=?
O=C(c1ccccc1)C(CCC(CN1CCOCC1)C(=O)c1ccccc1)CN1CCOCC1 (stereo unspecified) | -5% | 8% | -94% | -1 | ? | ? | ? | ? | 21µM* | 29%
CCOC(=O)N1C(=O)[C@@](CC)(c2ccccc2)N1C(=O)OCC | · | · | · | 2 | · | 79µM* | 21* | -23% | 5% | ?
CCOC(=O)C1=C(C)N=C2SC(C(=O)OC)=CC(=O)N2C1c1ccc(F)cc1 (stereo unspecified) | -3% | 189% | -48% | 1 | ? | 22µM* | 13* | ? | 15% | ?
COc1ccccc1C(=O)N/C(=C\c1cn(C)c2ccccc12)C(=O)N1CCCC1 | · | · | · | -5 | · | -8% | · | · | · | ·
COc1cccc(NC(=S)/C(=C(\[O-])c2ccc(OC(F)F)cc2)[n+]2ccccc2)c1 | -6% | 14% | -5%[10 µM] | -18 | -14% | -12% | · | · | · | ·
CCOC(=O)C1=C(C)NC(SCC(=O)OC)=C(C#N)C1c1ccc(C(=O)OC)cc1 (stereo unspecified) | ? | 82% | -29% | 0 | 0%[9.22 µM] | ? | · | · | · | ·
Cc1ccc(C(C[N+](=O)[O-])n2nc(C)cc2C)cc1 (stereo unspecified) | 0% | -23% | 5% | 2 | -6% | 79µM* | 13* | 8.9µM* | ? | ?
COc1ccc(C(=O)Oc2ccc(C(=S)N3CCOCC3)cc2)cc1 | ? | 6% | -4%[10 µM] | 1 | -8%[9.22 µM] | 71µM* | 27* | 25µM* | 5% | -3%
Cc1ccc(C)c(N2CCN(C(=O)c3ccc4nc(-c5ccco5)c(-c5ccco5)nc4c3)CC2)c1 | ? | 17% | -82% | · | ? | -19% | · | · | · | ·
O=C(c1ccc(NS(=O)(=O)c2ccc(F)cc2)cc1)N1CCCCC1 | · | · | · | · | · | -13% | · | · | · | ·
O=C(c1csnn1)N1CCC2(CCN(Cc3ccccc3)CC2)CC1 | · | 9% | 19% | 1 | · | -11% | · | · | · | ·
CCCCCCCCCCCCCCCCCC[N+](C)(C)CCC[Si](OC)(OC)OC | · | -14% | -2% | · | 6% | 1% | · | · | · | ·
O=C1NC(=O)/C(=C/c2ccc(-c3ccc(F)cc3O)o2)S1 | · | · | · | · | · | 13µM* | · | · | · | · | USP1-UAF1 confirm=53µM*
COc1ccc(C(=O)c2no[n+]([O-])c2C(=O)c2ccc(OC)cc2)cc1 | 0% | -8% | -197%[0.074 µM] | -1 | ? | ? | · | · | · | ·
CC(/C=N/NC(=O)c1cc(-c2cccn2C)n[nH]1)=C\c1ccccc1 | 2% | 9% | 8%[10 µM] | 2 | 36%[9.22 µM] | 8% | · | · | · | ·
O=C(NCCc1ccc(Cl)cc1)c1ccc(CSCc2ccccc2Cl)o1 | · | · | · | · | · | 3% | · | · | · | ·
CCn1c(=O)cc(OCC(=O)NCc2ccccc2OC)c2ccccc21 | · | · | · | · | · | -12% | · | · | · | ·
CCOC(=O)c1ccc(Nc2nc3nonc3nc2Nc2cccc(C)c2C)cc1 | · | · | · | · | · | 3% | · | · | · | ·
CN(C)CCNc1nc(-c2ccco2)c2c(c1C#N)CC(C)(C)OC2 | ? | 4% | 4% | -3 | -2% | -6% | · | · | · | ·
CCCCC(C=O)NC(=O)C(CC(C)C)NC(=O)OCc1ccccc1 (stereo unspecified) | 3% | 3% | 17% | 6 | · | ? | · | · | · | ·
O=C(Nc1ccccc1)c1nc(S(=O)(=O)Cc2ccccc2F)ncc1Cl | · | · | · | · | · | · | 2.5* | 2.5µM* | 3.3µM* | 13µM*
O=C(CCS(=O)(=O)c1nc(-c2ccc3c(c2)OCO3)cc(C(F)(F)F)n1)Nc1ccc(F)cc1F | · | · | · | · | · | 40µM* | 11* | 14µM* | ? | 2%
SMILES | JMJD2E inh | GoLoco inh red | HTT cytoprotect | FBPA coupling cs | HttQ103 aggreg | VDR inh | VDR inh confirm | VDR FP fluor | VDR bla | VDR cytotox | others
O=C(Nc1sc2c(c1C(=O)O)CCC2)c1ccc(F)cc1 | -8% | 8% | -76% | 1 | -10% | 2% | · | · | · | ·
COc1ccc(CCNC(=O)C(NS(=O)(=O)c2ccc3c(c2)CCN3C(C)=O)C(C)C)cc1OC (stereo unspecified) | 7% | 3% | -6% | 0 | 4% | · | · | · | · | ·
Cc1cc(Br)cc2c1N(Cc1ccccc1OC(C)C)C(=O)C2=O | · | · | · | · | · | 13µM* | 4* | 3.5µM* | 23µM* | ?
O=C(CCN1CCOCC1)c1ccc(Br)cc1 | 4% | -9% | 14%[10 µM] | 0 | 3%[9.22 µM] | 22µM* | 24* | ? | ? | ?
CN(C(=O)c1cccc(NC(=O)Cc2cccc(NC(=O)C3CCN(C(=O)C4CCCCC4)CC3)c2)c1)C1CCC1 | · | · | · | · | · | -2% | · | · | · | ·
Cc1ccc(C(=O)/C=C/C(=O)O)cc1 | -14% | -13% | -32%[10 µM] | 6 | ? | 14µM* | 7.5* | 10µM* | 20% | ?
O=[S@]1Oc2ccccc2-c2ccccc21 | · | · | · | · | · | 6.3µM* | 4.7* | ? | -10% | 31%
